Screens from PubChem.
This is a sample that favours compounds with a hit; in the whole collection about 0.84% have one here.
SRC3 TRFRET art = flags TR-FRET format artefacts in PPARgamma SRC-3 recruitment agonist screen | TR-FRET artefact counter-screen, PPARgamma/SRC-3 format; stronger effect = higher value | TR-FRET ratio at 8 µM | 99,000 tested, 0.39% active
SRC1 TRFRET art = TR-FRET artefact, counter-screen to PPARgamma/SRC-1 agonist assay. AID 1051. TR-FRET detection artefact counter-screen, emission ratio; stronger effect = higher value. 99,000 tested, 0.34% active. TR-FRET ratio at 8 µM; in the data active = TR-FRET ratio above about 2300
PPARg SRC3 recr = PPARgamma-driven SRC-3 recruitment agonism; biochemical PPARgamma/SRC-3 coactivator recruitment assay; activation, % at 8 µM; 200,000 tested, 0.26% active; AID 731; P37231; in the data active = activation above about 23%;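 also: 0% = DMSO and 100% = reference agonist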
Target sequence (P37231 whole entry, looked up): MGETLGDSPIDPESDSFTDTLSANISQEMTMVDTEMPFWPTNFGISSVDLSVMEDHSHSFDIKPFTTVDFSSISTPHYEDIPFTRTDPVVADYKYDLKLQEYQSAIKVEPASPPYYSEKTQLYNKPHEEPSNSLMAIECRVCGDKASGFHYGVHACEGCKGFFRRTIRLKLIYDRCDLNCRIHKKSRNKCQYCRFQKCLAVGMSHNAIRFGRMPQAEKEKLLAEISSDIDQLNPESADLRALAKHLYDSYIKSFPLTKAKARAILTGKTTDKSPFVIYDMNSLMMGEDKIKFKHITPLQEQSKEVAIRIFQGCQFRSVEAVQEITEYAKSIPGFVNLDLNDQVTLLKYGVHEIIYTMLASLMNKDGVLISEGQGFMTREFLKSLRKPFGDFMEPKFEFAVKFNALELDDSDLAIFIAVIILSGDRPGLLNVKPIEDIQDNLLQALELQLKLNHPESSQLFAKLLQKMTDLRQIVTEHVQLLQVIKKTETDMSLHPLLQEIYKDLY
PPARg SRC-2 ag = promotes SRC-2 coactivator recruitment by human PPARgamma. P37231. PPARgamma LBD-SRC-2 recruitment, biochemical. activation, % at 8 µM. 200,000 tested, 0.34% active; in the data active = activation above about 22%;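 also: 0% = vehicle and 100% = reference agonist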
TR-FRET SRC-2 ct = flags TR-FRET format artefacts in PPARgamma SRC-2 recruitment agonist screen; 200,000 tested, 0.4% active; AID 1049; TR-FRET ratio at 8 µM; TR-FRET artefact counter-screen; stronger effect = higher value
PPARg SRC1 recr = agonists of human PPARgamma SRC-1 coactivator recruitment. P37231. PPARgamma-SRC-1 coactivator recruitment biochemical assay. activation, % at 8 µM. 200,000 tested, 0.41% active; in the data active = activation above about 19%;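 also: 0% = DMSO and 100% = reference agonist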
The depositor's hits bear a star; . = no result given. Rule as the data show it, unless noted: active = TR-FRET ratio above about 2000; inactive = the rest.

SMILES	SRC3 TRFRET art	SRC1 TRFRET art	PPARg SRC3 recr	PPARg SRC-2 ag	TR-FRET SRC-2 ct	PPARg SRC1 recr
O=C(CCNC(=O)Cn1ccc2ccccc2c1=O)NCCc1ccc(Cl)cc1	1757	2002	2.3	0.7	1430	5.5
Cc1cccc(N(CC(=O)N2CCOCC2)S(C)(=O)=O)c1C	.	.	15.6	13.3	1639	13.2
Fc1ccc2nc(Nc3nc4cc5c(cc4s3)OCCO5)sc2c1	2582*	2154	3.7	2.7	2038*	8.0
O=C1CCCN1CCNC(=S)Nc1ccccc1	.	.	11.1	0.1	1426	0.9
COc1ccc(NS(=O)(=O)c2c(C)n(C)c(=O)n(C)c2=O)cc1OC	.	.	3.4	23.6*	1716	-3.6
Cc1cccc(C)c1NC(=S)Nc1c(C)n(C)n(-c2ccccc2)c1=O	1560	1821	-4.9	-1.3	1391	26.2*
Cc1nc(SCC(=O)Nc2ccccc2)c2oc3ccccc3c2n1	.	.	-2.5	-2.4	1248	-0.6
CCOC(=O)c1c(-c2ccccc2)csc1NC(=O)c1cc(S(=O)(=O)N2CCOCC2)ccc1C	2203*	1833	3.9	6.4	1857	5.1
CC1(c2ccccc2)NC(=O)N(CC(=O)Nc2cccc(C#N)c2)C1=O (stereo not drawn)	1482	1768	0.7	2.1	1542	-1.2
COc1cccc(C2=NCCc3cc4c(cc32)OCO4)c1OC	1576	1702	1.2	4.6	1481	2.2
CCN(CC)c1ccc(/C=C(/C#N)c2nc3ccc(C)cc3[nH]2)c(OC(C)C)c1	.	.	7.8	0.9	1540	6.7
Cc1nc(N)c(Cc2ccccc2F)c(N)n1	1534	1829	2.1	1.5	1614	10.8
c1ccc2sc(N3CCOCC3)nc2c1	.	.	-1.2	8.8	1698	6.3
COC(=O)c1onc(-c2c(C)cc(C)cc2C)c1C(=O)OC	.	.	-3.2	-2.8	1274	-7.7
CCc1c(C)sc(NC(=O)c2noc(C)c2[N+](=O)[O-])c1C#N	1570	1677	5.7	9.8	1659	-4.0
Cc1c(C(=O)Nc2ccncc2)sc2nc(-c3ccc(F)cc3)cn12	2105*	2289	13.4	21.7	1995*	6.3
Cc1c(C(=O)Nc2ccc(-c3nnc4n3CCCCC4)cc2)oc2ccc(Br)cc12	1865	1813	4.6	1.3	1828	6.1
O=C(O)c1ccc2c3c(cccc13)C(=O)N(c1ccccc1)C2=O	1701	1776	-5.0	-4.2	1684	5.4
Cc1nc(N2CCN(S(=O)(=O)c3ccc(F)cc3)CC2)c2c(-c3cccs3)csc2n1	2853*	3173*	0.1	-6.5	2641*	-1.5
CSc1ccc(Cl)c(C(=O)OCC(=O)N(C)CCC#N)c1	1586	1802	1.4	-0.5	1664	6.5
Cc1c(C(=O)Nc2ccccc2C(=O)N2CCCC2)cccc1[N+](=O)[O-]	1640	1681	-5.0	-4.0	1652	0.1
O=C(CSc1ncnc2c1oc1ccccc12)N1CCN(c2ccccc2)CC1	.	.	25.4	14.9	1527	87.1*
c1csc(Cc2nn3c(-c4n[nH]c5c4CCC5)nnc3s2)c1	.	.	2.5	2.1	1742	19.5*
O=C(OC1CCCCC1)c1ccc2c(c1)C1C=CCC1C(C(=O)O)N2 (stereo not drawn)	1554	1642	5.4	19.2	2020*	3.8
O=C(Nc1nc(-c2ccco2)c(-c2ccco2)s1)C1CCC1	1995	2403*	11.8	9.2	1761	10.9
SMILES	SRC3 TRFRET art	SRC1 TRFRET art	PPARg SRC3 recr	PPARg SRC-2 ag	TR-FRET SRC-2 ct	PPARg SRC1 recr
COC(=O)c1c(NC(=O)Cc2ccccc2)sc(C)c1C	.	.	-7.6	-0.6	1586	-4.0
Cn1ncc(C(N)=O)c1NC(=S)NC(=O)c1ccc(Br)o1	1503	1620	-4.1	-0.7	1373	-4.5
O=C(CSc1nnc(-c2ccc(S(=O)(=O)N3CCOCC3)cc2)o1)c1ccccc1F	.	.	-1.6	0.7	1586	3.2
CCn1c(CNC(=O)Cc2ccc(OC)cc2)nnc1SCCOc1ccccc1	.	.	0.6	-2.1	1574	3.0
CC(C)(C)c1ccc(-c2nnc3sc(-c4ccncc4)nn23)cc1	.	.	-7.4	189.9*	5672*	-0.2
O=C(CSc1nnc(-c2ccc(F)cc2)c2ccccc12)Nc1c(F)cccc1F	1547	1814	-1.4	16.7	1603	7.9
O=C(Nc1cccc(Cl)c1)c1ccc2c(c1)SC1=NS(=O)(=O)CCN12	1669	1541	-2.8	-1.0	1557	-1.3
Cn1c(Cc2ccccc2)nnc1SCC(=O)c1cccs1	.	.	-1.2	6.0	1653	-3.8
COc1cc2c(cc1NC(=O)CSc1nnc(Cc3cccs3)n1C)oc1ccccc12	.	.	-11.1	1.9	1490	4.8
COc1ccc(-c2sc(NC(C)=O)nc2-c2ccccc2)cc1	1517	1702	4.5	-2.6	1610	3.9
CCOc1cccc2cc(C(=O)Nc3cc(C)on3)c(=O)oc12	.	.	3.1	6.4	1720	37.8*
COC(=O)C1=C(C)N(C2CCCCC2)C(=O)/C1=C\c1cccs1	1693	1666	2.3	-2.1	1531	7.1
Cc1cccc(N2CCN(C(=O)c3cn4ccccc4n3)CC2C)c1 (stereo not drawn)	1574	1775	1.6	4.2	1718	3.9
CCOC(=O)C1=C(C)N(CCCCCC(=O)O)C(=O)NC1c1ccccc1OC(=O)c1cccs1 (stereo not drawn)	1657	1678	0.1	0.8	1374	3.6
Cc1cccc(N2C(=O)CC(Sc3nc(-c4ccccc4)c4cc(Cl)ccc4n3)C2=O)c1 (stereo not drawn)	.	.	-2.6	-2.4	2388*	-0.7
Cc1ccc2nc(SCC(=O)NCc3cccs3)c(C#N)cc2c1	.	.	-5.9	0.9	1428	41.6*
Cn1c(C(=O)N2CCOCC2)cnc1Sc1ncc(C(F)(F)F)cc1Cl	.	.	10.1	21.8*	1743	-1.1
O=C1c2ccccc2C(=O)c2c1ccc1c(=O)n(-c3ccccc3)[nH]c21	1724	1572	2.5	5.9	1455	9.9
CCc1ccc(OCC(=O)NNC(=O)CSc2ncnc3sc(C)c(C)c23)cc1	.	.	19.0	10.8	1696	54.5*
CC(C)CNC(=O)c1ccccc1NC(=O)CN(c1ccccc1)S(=O)(=O)N(C)C	1454	1804	-0.8	-4.5	1438	3.5
COc1cccc(-c2csc(N3CCN(C(=O)NC45CC6CC(CC(C6)C4)C5)CC3)n2)c1	.	.	11.5	-0.4	2123*	0.3
Oc1ccc(NCc2ccccc2OCc2ccccc2)cc1	1728	2043	9.4	28.8*	2166*	-9.9
Cc1[nH]nc2c1C(c1ccc(-c3ccc(Cl)cc3)o1)C(C#N)=C(N)O2 (stereo not drawn)	1758	1928	4.3	22.8*	1664	7.3
Cc1nc(N2CCCCC2)c2c(C)c(C(=O)Nc3cccc(C(F)(F)F)c3)sc2n1	2057*	2255	12.4	13.8	1762	6.6
